D3 antag: D3 dopamine receptor (human) antagonism. D3R cells, DiscoveRx beta-arrestin luminescence, antagonist mode; stronger effect = lower value. max response, negative = inhibition, %. 2.5% of 360,000 active; in the data active = max response below about -50%; inconclusive = no clear call, values can overlap the other calls
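Cells expressing the human receptor were seeded at 1500 cells/well, incubated overnight at 37 degrees C in 5% CO2, then exposed to library compounds with dopamine controls for 90 minutes at 37 degrees C before luminescent detection.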
D1 antag: blocks dopamine activation of the human D1 receptor. P21728. HEK293 TREx D1 cells, calcium flux, dopamine EC80; stronger effect = lower value. activity change, negative = inhibition, % at 10 µM. 3.2% of 360,000 active; in the data active = activity change below about -30%
Target sequence (P21728 whole entry, looked up): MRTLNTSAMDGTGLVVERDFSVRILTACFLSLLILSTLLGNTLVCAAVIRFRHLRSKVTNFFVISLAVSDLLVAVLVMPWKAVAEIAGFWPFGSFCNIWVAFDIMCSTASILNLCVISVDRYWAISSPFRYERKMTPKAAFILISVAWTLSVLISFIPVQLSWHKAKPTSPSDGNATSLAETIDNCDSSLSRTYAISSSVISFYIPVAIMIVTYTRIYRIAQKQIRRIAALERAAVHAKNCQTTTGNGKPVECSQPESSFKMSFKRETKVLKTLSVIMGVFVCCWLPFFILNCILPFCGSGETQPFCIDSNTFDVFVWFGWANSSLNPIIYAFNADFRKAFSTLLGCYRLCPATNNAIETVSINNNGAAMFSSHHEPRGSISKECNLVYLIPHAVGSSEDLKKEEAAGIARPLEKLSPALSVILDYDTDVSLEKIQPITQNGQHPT
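Using tetracycline-induced force-coupled D1 Hek293 cells and a calcium dye, signals were followed for 180 s after compound, then for 180 s after EC80 dopamine, to detect inhibitors.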
D1 potentiator: potentiators of human D1 dopamine receptor; AID 504651; potentiation, % at 10 µM; 0.036% of 360,000 active; HEK293 TREx D1 cells, calcium flux, dopamine EC20 potentiation; P21728; in the data active = potentiation above about 30%
D1 ag: activates the human D1 dopamine receptor; AID 504660; activation, % at 2 µM; HEK293 T-REx D1 cells, calcium flux, agonist mode; 1% of 360,000 active; P21728; in the data active = activation above about 30%
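Agonism was scored from calcium flux recorded over 180 s (1 read/s) after pintool compound addition, following a 10-cycle baseline. Cells were inducible force-coupled HEK293 TREx D1, plated overnight at 30 C and loaded with no-wash calcium dye.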
DRD3 agonist: agonists of human D3 dopamine receptor; D3R DiscoveRx beta-arrestin cells, luminescence, 90 min; P35462; max activation, %; 0.58% of 410,000 active; in the data active = max activation above about 30%
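Agonist mode: compounds and dopamine controls were applied to plated cells for 90 min at 37 degrees C after an overnight attachment at 1500 cells/well. Luminescent read-out followed 30 - 60 minutes at room temperature with DiscoveRx detection reagent.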
Numbers stand for hits; n = inactive; u = inconclusive; x = no result shown; ! = not active in a repeat. Sampled rows, rich in hits. Any-hit rate of the full collection: about 6%.

SMILES | D3 antag | D1 antag | D1 potentiator | D1 ag | DRD3 agonist
COc1cc(NC(=S)NC(=O)c2ccccc2F)ccc1NC(=O)c1ccco1 | n | n | n | n | n
CC(C)(C)n1nnnc1C(c1ccnc2ccccc12)N1CCN(C/C=C/c2ccccc2)CC1 (stereo not drawn) | n | x | x | x | n
CCN(Cc1ccccc1)S(=O)(=O)c1ccc(C(=O)Nc2nnc(-c3ccccc3OC)o2)cc1 | -85.9 | n | n | n | n
Cc1ccc(-c2nn(-c3ccccc3)cc2/C=N/O)cc1 | -53 | n | 38 | 58 | n
COc1ccccc1C(=O)Nc1ccc(C(=O)OCc2cc(=O)n3ccsc3n2)cc1 | x | n | n | n | n
Cc1ccc(CN2CCC(NC(=O)c3ccccc3)CC2)cc1 | -95.6 | n | n | n | n
Cc1ccc(Nc2c(-c3ccccn3)nc3cc(C)ccn23)cc1 | -88 | n | n | n | n
COc1cccc2c1cc1c(=O)n(CC(=O)N3CCC(C)CC3)nc(C)n12 | n | n | n | n | 38!
Clc1cccc(CNc2nnnn2-c2ccccc2)c1 | -52.1 | -46.5 | n | 37.4 | n
CCCn1c(=O)c2[nH]c(-c3ccc(S(=O)(=O)O)cc3)nc2n(CCC)c1=O | n | n | n | n | n
Cc1cccc(NS(=O)(=O)c2ccc3c(c2)CC(C)N3C(=O)C2CCC2)c1C (stereo not drawn) | x | -34 | n | n | n
CCN(CC)CCCN(C(=O)c1ccc(F)cc1)c1nc(-c2ccc(OC)cc2)cs1 | u | n | n | n | n
CCOc1ccc(NC(=O)NCCN2CCN(c3ccccc3F)CC2)cc1 | -69.2 | -60.8! | n | n | n
N#CC1=C(N)NC(SCc2ccc(F)cc2)=C(C#N)C12CCCCC2 | n | -31 | n | n | n
COc1cc(/C=N/NC(=O)c2ccc(Cl)cc2)ccc1OCC(=O)N1CC(C)OC(C)C1 (stereo not drawn) | -54 | n | n | n | n
Cc1ccc(C(=O)NC(=S)N2CCN(c3ccc([N+](=O)[O-])cc3)CC2)cc1 | -53 | n | n | n | n
Cc1ccc(/C=C/c2nc3ccccc3c(=O)[nH]2)cc1 | n | -40 | n | n | n
O=C(O)c1ccc(N2C(=O)/C(=C/C=C/c3ccccc3)SC2=S)cc1 | n | n | n | n | n
O=C(COc1coc(CN2CCc3ccccc3C2)cc1=O)Nc1ccccc1F | n | n | n | n | n
COc1ccc(NCc2cc3cc4c(cc3n(CC(=O)Nc3ccc(C)cc3C)c2=O)OCO4)cc1 | x | n | n | n | n
Cc1cc(NC(=O)c2cc(-c3ccc(Br)cc3)on2)nn1Cc1ccc(Cl)cc1 | x | n | n | n | n
CC(=O)N1CCOc2cc(S(=O)(=O)NC(C)c3ccccc3)c(Cl)cc21 (stereo not drawn) | -61.1 | n | n | n | n
O=C(NCC(c1ccco1)N1CCN(c2ccccc2F)CC1)C(=O)NC1CCCC1 (stereo not drawn) | n | n | n | n | 36.0
O=C(O)CCc1ccc(-c2ccccc2)n1CC(=O)Nc1ccccc1C(F)(F)F | x | n | n | n | n
NC(Cc1ccc(F)cc1)c1csc(NC(=O)NC(c2ccccc2)c2ccccc2)n1 (stereo not drawn) | n | x | x | x | n
SMILES | D3 antag | D1 antag | D1 potentiator | D1 ag | DRD3 agonist
COC(=O)c1cc(OC)c(OC)cc1NC(=O)Cn1nnc(-c2ccccc2Cl)n1 | n | n | n | n | 52
CCOc1cc(N2CCOCC2)c(OCC)cc1NC(=O)CSc1nnc(N)s1 | n | x | x | x | n
COCCNC(=O)CCCn1c(SCC(=O)c2ccc(Br)cc2)nc2c(sc3ccccc32)c1=O | x | n | n | n | n
c1ccc(C(c2ccccc2)c2noc(CN3CCN(CC4CC4)CC3)n2)cc1 | -63.0 | n | n | n | n
COc1ccc(-c2csc(NC(=O)C3CC(=O)N(Cc4ccccc4)C3)n2)cc1OC (stereo not drawn) | n | n | n | n | n
CO[C@H]1C[C@H](O[C@H]2[C@H](C)[C@@H](O[C@@H]3O[C@H](C)C[C@H](N(C)C)[C@H]3O)[C@@H](C)C[C@]3(CO3)C(=O)[C@H](C)[C@@H](O)[C@@H](C)[C@@H](C)OC(=O)[C@@H]2C)O[C@@H](C)[C@@H]1O | x | x | x | x | n
CCOC(=O)CNC(=O)c1ccc(SCC)cc1 | n | n | n | n | n
Brc1cnc2nc[nH]c2c1 | n | n | n | n | n
CCOc1ccc(-n2nc3cc(C)c(NC(=O)CC)cc3n2)cc1 | x | n | n | n | n
CCc1nnc(NC(=O)c2nc(S(=O)(=O)Cc3cccc(C)c3)ncc2Cl)s1 | -69.9 | n | n | n | n
COc1ccc(NS(=O)(=O)c2ccc(S(=O)(=O)N3CCOCC3)cc2)cc1 | n | -32.8 | n | 34.1 | n
Cc1ccc(Nc2cc(C)c3ccc(O)cc3n2)cc1C | -56.6 | n | n | 32.5 | n
COC(=O)c1ccc(NC(=O)COC(=O)c2nc3nccc(C)n3n2)cc1 | n | -35 | n | n | n
COc1ccc(NS(=O)(=O)c2ccc(OC)c(NC(=O)CCC3CCCCC3)c2)cc1 | n | -35 | n | n | n
Cc1ccc(F)cc1CNC(=O)C1CCC(=O)N(CCc2ccccc2)C1 (stereo not drawn) | n | n | n | n | n
c1ccc(COc2ccccc2CNC23CC4CC(CC(C4)C2)C3)cc1 | n | n | n | 49.1 | n
O=C(O)CCCCCCNS(=O)(=O)c1ccccc1 | n | n | n | n | n
CCCOc1ccc(C(=O)CCN2CCCCC2)cc1 | u | n | n | n | n
CCOc1ccccc1CN1CCC(Oc2cccc(C(=O)NCCOC)c2)CC1 | n | -48 | n | n | n
CCOc1ccccc1CN1CCCC(C(=O)Nc2cccc(-n3cccn3)c2)C1 (stereo not drawn) | n | -64 | n | 49 | n
O=C(c1cc(C2CC2)nc2ccc(Br)cc12)N1N=C(C(F)F)CC1(O)C(F)F (stereo not drawn) | -61.8 | n | n | n | n
COc1ccc(OC)c(C(=O)NC(CC(N)=O)c2ccc(NC(C)C)c([N+](=O)[O-])c2)c1 (stereo not drawn) | n | n | n | n | n
CCOc1cc(/C=N/NC(=O)C(=O)NCc2cccnc2)ccc1O | n | -35.4 | n | n | n
COc1ccc(NC(=S)NCc2cccnc2)cc1OC | n | n | n | n | n
Cc1cc(C)c(NC(=O)CSc2nc(=O)n3cc(C)ccc3n2)c(C)c1 | n | n | n | n | n
SMILES | D3 antag | D1 antag | D1 potentiator | D1 ag | DRD3 agonist
CCCc1[nH]nc2c1C(c1ccc(O)c(OC)c1)C(C#N)=C(N)O2 (stereo not drawn) | n | n | n | n | n
COc1ccc(CNCCC(c2ccc(OC(C)C)cc2)C(C)C)cc1OC (stereo not drawn) | n | n | n | 35 | n
CCN(C(=O)Cc1c(C(=O)O)n(C)c2ccccc12)c1ccc(F)cc1 | n | n | n | n | n
Cc1sc2ncnc(N3CCCCC3)c2c1C | n | n | n | n | n
CCN(CC)c1nc2cc(C)ccc2cc1/C=C(\C#N)C(N)=O | n | n | n | n | n
CCN1CCN(CC(=O)N2N=CCC2c2ccccc2)CC1 (stereo not drawn) | -50.6 | n | n | n | n
c1ccc(COc2ccc(OCCCN3CCCC3)cc2)cc1 | u | n | n | n | n
COc1ccc(OCCSc2nnc(Cc3cccc4ccccc34)n2N)cc1 | n | n | n | n | n
CCC(C)NC(=O)Cn1c(=O)c2cccn2c2ccc(F)cc21 (stereo not drawn) | x | n | n | n | n
CN(C)c1ccc(/C=C2/C[N+](C)(C)C/C(=C/c3ccc(N(C)C)cc3)C2=O)cc1 | n | x | x | x | n
CC(=O)NN1C(=O)/C(=C\c2ccc(Br)o2)SC1=S | -59.4 | n | n | n | n

Screening results as filed in PubChem.
